Test results taken from PubChem BioAssay AID777 (Sanford-Burnham Center for Chemical Genomics, 2007).
The whole screen tested about 96,000 compounds, of which about 19,000 (20%) were called active. Only a sample is shown. A number with no mark means an inactive call.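 The calls were made as follows: active = blocking of liver enzyme CYP2C9 beyond about 50% at 5 µM (limit read from the data); inactive = the rest.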

target: Cytochrome P450 2C9 (Homo sapiens) (UniProt P11712); assay: blockers of cytochrome P450 2C9 activity – biochemical, luminescence, ADME assay, primary screen (AID 777); conditions: CYP2C9 Supersomes, luciferin-H conversion, at 5 µM, hits give high values
Sequence (P11712 whole entry, looked up): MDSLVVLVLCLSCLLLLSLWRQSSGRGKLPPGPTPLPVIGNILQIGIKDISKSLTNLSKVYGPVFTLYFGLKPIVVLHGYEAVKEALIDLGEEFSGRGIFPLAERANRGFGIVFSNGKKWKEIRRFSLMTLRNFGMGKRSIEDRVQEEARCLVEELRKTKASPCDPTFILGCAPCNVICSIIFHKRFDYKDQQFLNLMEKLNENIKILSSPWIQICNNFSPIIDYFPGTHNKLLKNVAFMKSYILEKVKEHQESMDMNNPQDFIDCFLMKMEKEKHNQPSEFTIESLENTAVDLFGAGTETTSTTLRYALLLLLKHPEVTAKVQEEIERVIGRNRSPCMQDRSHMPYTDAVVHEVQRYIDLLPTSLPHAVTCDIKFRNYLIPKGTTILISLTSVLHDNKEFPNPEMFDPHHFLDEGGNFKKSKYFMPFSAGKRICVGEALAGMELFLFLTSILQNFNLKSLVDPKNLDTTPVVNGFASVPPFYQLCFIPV

Structure (SMILES) | inhibition
CCOC(=O)c1c(C)[nH]c(C(=O)NCc2ccccc2OC)c1C | 78.3% (active)
O=C(NCCCN1CCN(C2CCCCC2)CC1)Nc1ccccc1C(F)(F)F | 0.7%
O=c1c2c(nc3n1CCCCC3)sc1c(O)cccc12 | 70.6% (active)
CCOc1ccc(CN(Cc2ccco2)C(c2cccs2)c2nnnn2C(C)(C)C)cc1 (stereo not drawn) | 77.2% (active)
CN(Cc1ccccc1)c1nc2c(c(=O)[nH]c(=O)n2C)n1CCSc1nc2ccccc2[nH]1 | 67.2% (active)
CCOC(=O)C(Sc1ncc(C#N)c(N)n1)C(C)C (stereo not drawn) | 25.3%
O=C1N=C(N2CCCC2)S/C1=C\c1cccc(Br)c1 | -42.1%
CC1(C)C(=O)C2(CCCCC2)C(=O)OC1c1cccs1 (stereo not drawn) | -9.3%
COCCCn1c(CCC(=O)O)ccc1-c1ccc(F)cc1 | 39.8%
CSCc1cc(N(C)C)nc(SCc2ccc(Cl)cc2Cl)n1 | 56.7% (active)
Cc1cccc2cc(CN(Cc3nnnn3Cc3ccccc3)C3CCCC3)c(=O)[nH]c12 | 91.5% (active)
CCOC(=O)Nc1ccc(NC(=O)OCC)cc1 | -16.2%
Cc1cccc(NC(=O)C(C)N2C(=O)C3C4CC(C(Br)C4Br)C3C2=O)c1 (stereo not drawn) | 51.6% (active)
CCCc1[nH]nc2c1C(c1c(C)nn(-c3ccccc3)c1Cl)C(C#N)=C(N)O2 (stereo not drawn) | 52.8% (active)
Nc1nc2n(n1)C(c1ccco1)CC(c1ccc(Cl)c(Cl)c1)N2 (stereo not drawn) | 50% (active)
Cc1ccc(Nc2nc(C)cc(C)c2C(N)=O)cc1 | 6.2%
O=C(CSc1nc2ccccc2o1)N1CCN(c2ccccc2)CC1 | 29.7%
S=c1[nH]nc(-c2ccco2)n1/N=C/c1ccc(Br)s1 | -24.6%
Cc1ccsc1C(=O)OCC(=O)c1cc2ccccc2o1 | -30.4%
Cc1ccnc(-n2sc3ccccc3c2=O)n1 | 30.1%
Cc1cc(=O)n2nc(N3CCCC(C(=O)NCCC4=CCCCC4)C3)sc2n1 (stereo not drawn) | 61.7% (active)
CCOc1ccc(OCC)c(NC(=O)C(NS(=O)(=O)c2ccc3c(c2)oc(=O)n3C)C(C)C)c1 (stereo not drawn) | 17.9%
S=C(NCc1ccc(Cl)cc1)NC12CC3CC(CC(C3)C1)C2 | 49.3%
OCCNc1nc2ccccc2n1-c1ncnc2sc3c(c12)CCC3 | 16.9%

Structure (SMILES) | inhibition
CCOC(=O)c1c(NC(=O)c2ccc(N3CCOCC3)c([N+](=O)[O-])c2)sc(C)c1C | 7.5%
CCOc1ccccc1C1CC(c2ccccc2)Nc2nc(N)nn21 (stereo not drawn) | 12.8%
COCCn1nnnc1CN1CCC(NC(=O)Nc2cccc(OC)c2)CC1 | -12.7%
O=C(O)Cc1ccc(NC(=O)c2cccs2)cc1 | -6.9%
Cc1ccc(OC(=O)c2cc3ccccc3o2)cc1 | -2.9%
CCC(O)CNc1nc(-n2nc(C)cc2C)nc2sc3c(c12)CC(C)(C)OC3 (stereo not drawn) | 19.9%
CC(C)(C)NC(=O)NC(=O)COC(=O)Cn1c(C(F)(F)F)nc2ccccc21 | 43.9%
O=C(CCC(=O)OCc1cccc(C(=O)Oc2ccccc2)c1)Nc1cccc2ccccc12 | 95.5% (active)
COc1ccc(OC)c(NC(=O)Cn2c(=O)oc3ccccc32)c1 | 26.9%
CCOC(=O)c1sc(=S)n2c1[nH]c(=O)c1ccc(C(=O)OC)cc12 | 42.1%
CCOC(=O)c1nnn(-c2nonc2-n2cccc2)c1CN1CCOCC1 | 16.6%
CCOC(=O)c1sc(C)c2c1NC(C)(c1cccc3ccccc13)NC2=O (stereo not drawn) | 100% (active)
CCCCOc1ccc(C(=O)NCc2ccco2)cc1 | 15.5%
O=C(CSc1nc2cc3c(cc2c(=O)n1CCC1=CCCCC1)OCO3)NCc1ccco1 | 8.9%
COCCn1c(=S)[nH]c2cc(C(=O)NCCc3ccc(OC)c(OC)c3)ccc2c1=O | 55.7% (active)
CCOC(=O)CC1C(=O)NCCN1C(=O)COc1ccc(Br)cc1C (stereo not drawn) | -12%
CCCSc1nc2c(c(=O)n(C)c(=O)n2C)n1Cc1ccc(C)cc1 | 9.9%
Fc1ccc(N2CCN(Cc3cnc(Oc4ccc(Br)cc4)s3)CC2)cc1 | 19.7%
CC(C)(C)n1nc2c(c1NC(=O)c1ccc(S(=O)(=O)N3CCCC3)cc1)CS(=O)C2 (stereo not drawn) | 4.2%
N#Cc1ccsc1NC(=O)CN1CCCCC1 | -15.3%
CC1(C)Oc2ccc(C(=O)N3CCOCC3)cc2N(CC(=O)Nc2ccccc2)C1=O | 45.6%
CN(C)CCNC(=O)C(C(=O)c1ccccc1)n1ccccc1=O (stereo not drawn) | -3.6%
Cc1nnc(C)n1/N=C/c1ccc(C(C)C)cc1 | 8.3%
COc1ccc(/C=C2/S/C(=N/N=C3\CC4CCC3(C)C4(C)C)NC2=O)cc1 (stereo not drawn) | -0.8%

Structure (SMILES) | inhibition
CCOc1cc(CNCCN(C)C)c(Cl)cc1OCC(=O)NCCc1ccccc1 | 22.3%
Cc1ccc2c(c1)c1ncnc(N3CCc4ccccc4C3)c1n2C | 73% (active)
CCOC(=O)N1CCN(C(=O)C2CC(c3ccc(F)cc3)=NO2)CC1 (stereo not drawn) | 8.8%
COc1ccc(Cn2cccc(NC(=O)Nc3ccc(C#N)cc3)c2=O)cc1 | 14.3%
CCc1c(C)nc2ncnn2c1N1CCC(C(=O)NCc2ccc3c(c2)OCO3)CC1 | 12.9%
Cc1ccc(S(=O)(=O)NCC(=O)OCC(=O)N2CCc3ccccc32)cc1 | -28.2%
CCCNc1ncnc2sc(C)c(C)c12 | 8.4%
COc1ccc(C2C(C(C)=O)=C(O)C(=O)N2c2nccs2)cc1 (stereo not drawn) | 5%
Cc1ccc(Cc2cnc(NC(=O)/C(C#N)=C/c3ccc(-c4cccc([N+](=O)[O-])c4)o3)s2)cc1 | 25.6%
CC(Oc1ccc(-c2ccccc2)c(F)c1)c1ccn(S(=O)(=O)c2cccc3ccccc23)n1 (stereo not drawn) | 76.9% (active)
O=C(Nc1cccc(C(=O)N2CCCC2)c1)c1ccccc1 | 31.3%
CCCCn1ccnc1C(=O)c1cccc(S(=O)(=O)N2c3ccccc3CC2C)c1 (stereo not drawn) | 68.5% (active)
O=c1cc(CSc2ccc(Cl)cc2)nc(N2CCOCC2)[nH]1 | 8.5%
CCOC(=O)c1cc2sccc2n1Cc1ccc(C#N)cc1 | 96.7% (active)
CCOc1cc(CO)ccc1OCC(=O)N1CCCCC1 | -19.8%
CC(=O)NC1(c2cccc(F)c2)CCN(CC(=O)NC(C)C)CC1 | 4.1%
N#Cc1nc(COc2ccc(Cl)cc2)oc1N1CCCC1 | 39.8%
Cc1nc2c(-c3ccccc3)c(C)[nH]n2c(=O)c1Cl | 43.9%
CCc1ccc2c(c1)cc(CN(C(=S)Nc1ccccc1Cl)C1CC1)c1nnnn12 | -11.3%
COc1ccc(C(=O)NCc2cn3ccccc3n2)cc1 | 2.4%
C=CCOc1ccc(Cl)cc1CNCCCN1CCOCC1 | 9.4%
C=CCC(NCCCO)c1cccc(OC)c1OC (stereo not drawn) | -26.1%
COc1cccc(OC)c1OCCN1CCN(C(=O)c2ccco2)CC1 | -24.9%
CCC(C)(C(=O)NC1CCCC1)N(C(=O)CNC(C)=O)c1ccc(C)cc1 (stereo not drawn) | 2.8%

Structure (SMILES) | inhibition
CCOc1cc(C(=O)Nc2ncccn2)cc(OCC)c1OCC | 3.1%
Cc1ccc(CNC(=O)CCCNC(=O)c2ccc(Cl)cc2)n1C | 80.5% (active)
O=C(/C=C\NCC(=O)c1ccccc1)c1ccccc1 | 12.9%
COc1ccccc1C1/C(=C(/O)c2ccc(OC(C)C)cc2)C(=O)C(=O)N1c1cc(C)on1 (stereo not drawn) | -0.1%
CC(=O)Oc1cccc(N2C(=O)CC(Nc3ccc(N4CCOCC4)cc3)C2=O)c1 (stereo not drawn) | 19.9%
O=C(O)CN(Cc1ccco1)S(=O)(=O)c1ccccc1 | -2.7%
CN=C1SC(C(=O)O)CC(=O)N1C (stereo not drawn) | -6.4%
Oc1c(C=Nc2cccc3nsnc23)ccc2ccccc12 | -15.3%
C=CCN(c1ccc(C(N)=O)cc1)S(C)(=O)=O | -10.7%
COc1ccc2c(Cl)c(C(=O)NCc3ccco3)sc2c1 | -31.6%
COc1ccc(C2CC(c3ccc(C)cc3)Nc3ncnn32)cc1 (stereo not drawn) | 65.4% (active)
COc1cc(OC)c(C(=O)Nc2ccc(N(C)C)cc2)cc1OC | 33.3%
CCN(CC(=O)NC(C)C)C(=O)CCNC(=O)c1ccc(Cl)cc1 | 6.3%
O=C(NCCSc1ccccc1)c1ccco1 | -18.4%
CC(Cc1cccs1)NC(=O)NC1CCCCC1 (stereo not drawn) | 12.2%
CCOCCOCCC(C(=O)O)P(=O)(c1ccccc1)c1ccccc1 (stereo not drawn) | -7.7%
c1ccc(Nc2n[nH]nc2-c2ccccc2)cc1 | 28.9%
CCCCCOC(=O)c1ccc(N2C(=O)C3C4C=CC(C4)C3C2=O)cc1 (stereo not drawn) | 46.3%
CCOC(=O)c1oc2ccccc2c1NC(=O)c1cccs1 | 20.2%
Cc1ccc(Nc2nc(CSc3nnnn3-c3ccccc3)cc(=O)[nH]2)cc1 | 42.5%
O=C(O)CCN1C(=O)CC2(CCCCC2)C1=O | 11.2%
